Results: the supplement of paper PMC6953052
Several values for one entry are separate records, joined by “and”; a condition that tells them apart may be missing. Equal entries are not always repeated. ± gives the standard deviation of the averaged measurements. In all, about 1,700 compounds were measured (“fraction of GFP-LC3-positive cells (≥5 vesicles/cell)”: median about 0.058, highest 2% from about 0.59 on). The sample as a whole holds a higher share of the highest values than the screen did.

system: CbCln3 +/+ GFP-LC3 cerebellar neuronal cells; assay: fraction of GFP-LC3-positive cells (≥5 vesicles/cell); higher = more autophagosome accumulation
How it was run: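 Compound (~50 nL in DMSO) was pin-transferred in duplicate onto wild-type or mutant CbCln3 cerebellar cells stably expressing GFP-LC3, seeded at 2 × 10^3/well in 384-well plates, for 24 h at 33 °C. After fixation in 3.2% PFA, three fields per well were imaged at 10×. The value reported is the duplicate average of the fraction of cells meeting a vesicle-count threshold, with CellProfiler counting GFP-LC3 vesicles per cell and out-of-focus images excluded. Cells met the threshold at 5 or more vesicles.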

Compound	fraction of GFP-LC3-positive cells
CC/C=C\C/C=C\C/C=C\C/C=C\C/C=C\CCCC(=O)O	0.047
CC/C=C\C/C=C\C/C=C\C/C=C\C/C=C\CCCC(=O)O [Eicosapentaenoic acid (20:5 n-3)]	0.0669
Clc1ccc(C(Cn2ccnc2)OCc2csc3c(Cl)cccc23)c(Cl)c1.O=[N+]([O-])O (centres undefined) [Sertaconazole nitrate]	0.0474
O=C(O)c1cc(N(Cc2ccccc2O)Cc2cc(O)ccc2O)ccc1O	0.0412
O=C(O)c1cc(N(Cc2ccccc2O)Cc2cc(O)ccc2O)ccc1O [Lavendustin A]	0.0834
CCCCNc1c(C(=O)OCC)c(C)nc2c1cnn2CC.Cl [Tracazolate hydrochloride]	0.0505
Cc1c(OCC(F)(F)F)ccnc1CS(=O)c1nc2ccccc2[nH]1 (centres undefined) [Lansoprazole]	0.0343
COC1=CC(=O)C[C@@H](C)[C@]12Oc1c(Cl)c(OC)cc(OC)c1C2=O [Griseofulvin]	0.172
Cc1ncc(C[n+]2csc(CCO)c2C)c(N)n1.Cl.[Cl-] [Thiamine hydrochloride]	0.0725
CC[C@H](C)C(=O)O[C@H]1C[C@@H](C)C=C2C=C[C@H](C)[C@H](CC[C@@H]3C[C@@H](O)CC(=O)O3)[C@H]21 [Mevinolin (lovastatin)]	0.203
CC(C)(Oc1ccc(C2CC2(Cl)Cl)cc1)C(=O)O (centres undefined) [Ciprofibrate]	0.0359
CCN(CC)C(=O)N1CCN(C)CC1.O=C(O)CC(O)(CC(=O)O)C(=O)O [Diethylcarbamazine citrate]	0.0418
CC(=O)O[C@H]1C(=O)[C@@]2(C)[C@H]([C@H](OC(=O)c3ccccc3)[C@]3(O)C[C@H](OC(=O)[C@H](O)[C@@H](NC(=O)c4ccccc4)c4ccccc4)C(C)=C1C3(C)C)[C@]1(OC(C)=O)CO[C@@H]1C[C@@H]2O [Paclitaxel]	0.642
CC(=O)O[C@H]1C(=O)[C@@]2(C)C([C@H](OC(=O)c3ccccc3)[C@]3(O)C[C@H](OC(=O)[C@H](O)[C@@H](NC(=O)c4ccccc4)c4ccccc4)C(C)=C1C3(C)C)[C@]1(OC(C)=O)CO[C@@H]1C[C@@H]2O (some centres undefined) [taxol =paclitaxel]	0.536
CS(=O)c1ccc(-c2nc(-c3ccc(F)cc3)c(-c3ccncc3)[nH]2)cc1 (centres undefined)	0.023
Cc1cnc(C(=O)NCCc2ccc(S(=O)(=O)NC(=O)NC3CCCCC3)cc2)cn1 [Glipizide]	0.057
CCOC(=O)n1ccn(C)c1=S [Carbimazole]	0.0518
N=C(N)NCC1COC2(CCCCC2)O1.N=C(N)NCC1COC2(CCCCC2)O1.O=S(=O)(O)O (centres undefined) [Guanadrel sulfate]	0.041
CC/C=C/C/C=C/C/C=C/CCCCCCCCCC(=O)O [Eicosatrienoic acid (20:3 N-3)]	0.0456
CCCCC/C=C/C/C=C/CCCCCCCCCCCC(=O)O [13(Z),16(Z)-Docosadienoic acid]	0.0709
CC(=O)OCC(=O)[C@@]1(OC(C)=O)[C@@H](C)C[C@H]2[C@@H]3C[C@H](F)C4=CC(=O)C=C[C@]4(C)[C@@]3(F)[C@@H](O)C[C@@]21C [Diflorasone Diacetate]	0.085
O=C1Cc2c([nH]c3ccc(Br)cc23)-c2ccccc2N1	0.0413
CCCNC(=O)[C@H]1O[C@@H]1C(=O)N[C@H](C(=O)N1CCC[C@H]1C(=O)OC)C(C)CC (some centres undefined)	0.399 and 0.352
CNCCC(Oc1ccccc1OC)c1ccccc1.Cl (centres undefined) [Nisoxetine hydrochloride]	0.0525
C[C@@H](O)[C@H]1C(=O)N2C(C(=O)O)=C(S[C@@H]3CN[C@H](C(=O)N(C)C)C3)[C@H](C)[C@H]12 [Meropenem]	0.0612

Compound	fraction of GFP-LC3-positive cells
Nc1ccc(C(=O)NCC(=O)O)cc1 [Aminohippuric acid]	0.0809
COc1ccc(Cl)cc1C(=O)NCCc1ccc(S(=O)(=O)NC(=O)NC2CCCCC2)cc1	0.0797
CC(C)Cc1ccc([C@H](C)C(=O)O)cc1 [S-(+)-ibuprofen]	0.0447
O=[N+]([O-])c1cccc2c(Br)n[nH]c12 [Bromo-7-nitroindazole [3-Bromo-7-nitroindazole]]	0.0548
C1COC(NC(C2CC2)C2CC2)=N1.C1COC(NC(C2CC2)C2CC2)=N1.O=C(O)/C=C/C(=O)O [Rilmenidine hemifumarate]	0.0609
COc1ccc2c(c1)c(CC(=O)N1CCOCC1)c(C)n2C(=O)c1ccc(Cl)cc1	0.0513 ± 0.01
CCCCCCCCCCCCCCCCC(=O)O [Heptadecanoic acid]	0.0793
C[N+](C)(C)CCOC(N)=O.[Cl-] [Carbachol]	0.0698
CN(C)CCCn1cc(C2=C(c3c[nH]c4ccccc34)C(=O)NC2=O)c2ccccc21	0.0883 and 0.0921
Cn1cc(C2=C(c3cn(CCCSC(=N)N)c4ccccc34)C(=O)NC2=O)c2ccccc21	0.845 ± 0.071
COc1ccc(CCN(C)CCCC(C#N)(c2ccc(OC)c(OC)c2)C(C)C)cc1OC.Cl (centres undefined) [Verapamyl hydrochloride]	0.0534
COC(=O)[C@H]1[C@H]2C[C@H]3c4[nH]c5ccccc5c4CCN3C[C@@H]2CC[C@@H]1O.Cl [Corynanthine hydrochloride]	0.0351
NC(=O)c1ncn([C@@H]2O[C@H](CO)[C@@H](O)[C@H]2O)n1 [Ribavirin]	0.033
Nc1nc(S)c2ncn([C@@H]3O[C@H](CO)[C@@H](O)[C@H]3O)c2n1 [Thioguanosine]	0.131
Nc1ncn(C2O[C@H](CO)[C@@H](O)[C@H]2O)c(=O)n1 (some centres undefined) [Azacytidine-5]	0.745
C[C@]12CCC(=O)C=C1CC[C@@H]1[C@@H]2[C@@H](O)C[C@@]2(C)[C@H]1CC[C@]2(O)C(=O)CO [Hydrocortisone base]	0.049
C[C@@H](N)[C@H]1CC[C@H](C(=O)Nc2ccncc2)CC1	0.074
CNCCC=C1c2ccccc2CCc2ccccc21.Cl [Nortriptyline hydrochloride]	0.0533
Cc1nccn1CC1CCc2c(c3ccccc3n2C)C1=O.Cl (centres undefined) [Ondansetron Hydrochloride]	0.03
CCCCCCCCCCCCCCCCCCCCCCC(=O)O [Tricosanoic acid]	0.0481
Cc1cc(CC(=O)[O-])n(C)c1C(=O)c1ccc(Cl)cc1.[Na+] [Zomepirac sodium salt]	0.0585
CC(COc1ccccc1)N(CCCl)Cc1ccccc1.Cl (centres undefined) [Phenoxybenzamine hydrochloride]	0.139
Cc1cc(C(C)(C)C)cc(C)c1CC1=NCCN1.Cl [Xylometazoline hydrochloride]	0.0933
Cc1ccc(Cl)c(Nc2ccccc2C(=O)[O-])c1Cl.O.[Na+] [Meclofenamic acid sodium salt monohydrate]	0.0498
CCCC[C@@H](C)/C=C(C)/C=C(\C)C(=O)NC1=C[C@@](O)(/C=C/C=C/C=C/C(=O)NC2=C(O)CCC2=O)[C@@H]2O[C@@H]2C1=O [manumycin A]	0.695

Compound	fraction of GFP-LC3-positive cells
COc1ccccc1OCC(O)COC(N)=O (centres undefined) [Methocarbamol]	0.0551
COc1cc(C(=O)OCCCN2CCCN(CCCOC(=O)c3cc(OC)c(OC)c(OC)c3)CC2)cc(OC)c1OC.Cl.Cl [Dilazep dihydrochloride]	0.0467
COC(=O)[C@H]1[C@H]2C[C@@H]3c4[nH]c5cc(OC)ccc5c4CCN3C[C@H]2C[C@@H](OC(=O)/C=C/c2cc(OC)c(OC)c(OC)c2)[C@@H]1OC [Rescinnamin]	0.134
COc1cc(/C=C/C(=O)N2CCC=CC2=O)cc(OC)c1OC [Piperlongumine]	0.781
COc1ccc2c(c1OC)C(=O)O[C@@H]2[C@H]1c2c(cc3c(c2OC)OCO3)CCN1C [Noscapine]	0.0895
COC(=O)/C=C/c1cc(O)ccc1O	0.852
Oc1cc(O)cc(/C=C/c2ccc(O)c(O)c2)c1	0.173
Oc1cc(O)cc(/C=C/c2ccc(O)c(O)c2)c1 [Piceatannol]	0.357
COc1ccc(C(=O)c2ccccc2)c(O)c1 [Oxybenzone]	0.0797
CCCCCCCC/C=C\CCCCCCCCOC[C@H](COP(=O)([O-])OCC[N+](C)(C)C)OC(C)=O	0.0408 ± 0.0017
C[n+]1cccc(C(=O)[O-])c1 [Trigonelline]	0.042
Cn1cnc2c(NCc3ccccc3)nc(NCCO)nc21	0.0719
Cn1cnc2c(NCc3ccccc3)nc(NCCO)nc21 [olomoucine]	0.058
O.O.O=c1c(O)c(-c2ccc(O)c(O)c2)oc2cc(O)cc(O)c12 [Quercetine dihydrate]	0.0843
CSCC[C@@H](C=O)NC(=O)[C@H](CC(C)C)NC(=O)[C@H](CC(C)C)NC(C)=O	0.0674
CCCC[C@@H](C=O)NC(=O)[C@H](CC(C)C)NC(=O)[C@H](CC(C)C)NC(C)=O	0.926
CC(=O)N[C@@H](CC(C)C)C(=O)N[C@@H](CC(C)C)C(=O)N[C@H](C=O)CCCNC(=N)N [Leupeptin]	0.0499
Nc1ccn([C@H]2CC[C@@H](CO)O2)c(=O)n1 [Zalcitabine]	0.11
O=C1CCc2c(ccc3ccccc23)O1 [Splitomycin]	0.0416
O=C1C=CC(=O)c2c1ccc1c2ccc2ccccc21 [Chrysene-1,4-quinone]	0.597
CCCCCCCCCCC(=O)O [Undecanoic acid]	0.0729
CC(=O)Oc1cc(C(C)C)c(OCCN(C)C)cc1C.Cl [Moxisylyte hydrochoride]	0.0756
CS(=O)(=O)c1ccc([C@@H](O)[C@@H](CO)NC(=O)C(Cl)Cl)cc1 [Thiamphenicol]	0.0366
COc1ccc(CC(N)C(=O)N[C@H]2[C@@H](O)[C@H](n3cnc4c(N(C)C)ncnc43)O[C@@H]2CO)cc1 (some centres undefined) [puromycin]	0.276
